PubChem BioAssay AID588398 (Broad Institute, 2011)
Screen size: about 1,200 compounds; about 110 (9.2%) were called active. Roughly 8% stayed inconclusive and do not appear here. Only a sample is shown. Measured potencies and affinities stand elsewhere. A number with no mark means an inactive call.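 How the source made its calls: active means pathway reporter half-maximal dose under half the control reporter's, or control reporter unaffected while pathway reporter is inhibited; inconclusive means either signal flat at 30 to 70% inhibition or poorly fitted; inactive means the rest.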

experiment: TES1-eGFP NF-kB reporter inhibition versus Tet-On dsRED, dose response, selectivity assay for LMP1 NF-kB inhibitor project, imaging, HEK293T, dual-color eGFP/dsRED, cherry-picks (AID 588398); settings: 48 h; HEK293T Tet-On dsRED counter-screen channel, at 19.5 µM (top of the series); activity change, negative = inhibition: at the top concentration;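 further: 0% = median of neutral control wells and -100% = median of MG132 positive control wells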

In order of falling “activity change, negative = inhibition” value:
1. C[C@@H]1CN([C@@H](C)CO)S(=O)(=O)c2ccc(/C=C/c3ccccc3)cc2O[C@@H]1CN(C)Cc1ccc(C(=O)O)cc1  89.4%
2. CCSc1nnc(NC(=O)CSc2nnc(-c3c[nH]c4ccccc34)n2CC)s1  40.4%
3. CCOc1ccc(OCc2cccc(C(=O)N3CCCC3)c2)cc1  31.9%
4. C[C@@H]1CN([C@@H](C)CO)C(=O)c2cc(NC(=O)Nc3ccccc3)ccc2O[C@H]1CN(C)C(=O)Nc1cccc2ccccc12  27.7%
5. CCOc1ccc(C(=O)Nc2nnc(SCC(=O)NCC3CCCO3)s2)cc1 (centres undefined)  27.3%
6. COc1ccc(O)c(/C=N/NC(=O)c2ccc(OCc3cccc(Br)c3)cc2)c1  22.7%
7. CSc1ccccc1OCc1cc(C(=O)N2CCC[C@H]2C(N)=O)no1  18.8%
8. O=C(OCc1nc2ccccc2s1)[C@@H]1CCCN1S(=O)(=O)c1ccccc1F  17.3%
9. COC(=O)c1[nH]c2ccc(C)cc2c1NC(=O)NC1CCCCC1  13.7%
10. S=C1SCN(Cc2ccccc2)CN1Cc1ccco1  12.6%
11. CN(C)c1ccc(-c2nc3ccccc3n2C)cc1  12.4%
12. O=C(/C=C/Nc1cccc(C(F)(F)F)c1)C(F)(F)F  9.44%
13. CSc1nc(C)cc(C)c1C#N  8.86%
14. N/C(=N\OC(=O)c1ccccc1)c1ccccn1  6.51%
15. O=C1c2ccccc2C(=O)c2cc(N3CCCCC3)ccc21  5.87%
16. CCSc1nc2ccc(OC)cc2cc1C#N  5.68%
17. O=C1c2ccccc2C(O)N1Cc1ccccc1 (centres undefined)  5.47%
18. COc1ccc(C(=O)Nc2nnc(SCC(=O)NC3CC3)s2)cc1  5.05%
19. Cc1cccc(/C=N/NC(=O)CNc2cccc3ccccc23)n1  3.88%
20. O=[N+]([O-])c1ccc(O)c(/C=N/Nc2ncnc3c2cnn3-c2ccccc2)c1  0.818%
21. Nc1ccn(C2CCCO2)c(=O)n1 (centres undefined)  0.032%
22. O=C(O)c1c2c(nc3ccccc13)/C(=C/c1ccc(O)cc1)CC2  -0.558%
23. COc1cccc(C2=CC(=O)C[C@H](c3ccc4c(c3)OCO4)C2)c1  -1.55%
24. COC(=O)CSc1ncnc2c1sc1nc3c(cc12)COC(C)(C)C3  -2.11%
25. Cc1nnc(NC(=O)CSc2nnc(Cc3cccn3C)n2CCc2ccccc2)s1  -2.3%
26. Cc1ccc(C(=O)Nc2ccc3ncccc3c2)cc1  -2.36%
27. O=c1oc2ccccc2c(O)c1/C=N/c1ccccn1  -2.45%
28. COCCNC(=O)C1CCC(CNS(=O)(=O)c2ccccc2)CC1 (centres undefined)  -3%
29. CCOc1ccc(N(C(C)C(=O)N2CCCCCC2)S(C)(=O)=O)cc1 (centres undefined)  -3.25%
30. COc1ccc(C(Nc2ccccn2)c2oc(CO)cc(=O)c2O)cc1 (centres undefined)  -3.88%
31. Cc1cc(C(=O)CSc2nnc(-c3cccs3)o2)c(C)n1-c1ccccc1  -4.58%
32. CCCCCN=Cc1c(C)[nH]n(-c2nc3ccccc3s2)c1=O  -4.71%
33. O=C(CN1C(=O)c2ccccc2S1(=O)=O)Nc1ncc(Cl)cc1Cl  -4.81%
34. CC(=O)Oc1ccc(C(=O)Nc2cccnc2)cc1  -6.76%
35. O=C(C1CCCCC1)N1CCN(c2ncccn2)CC1  -7.76%
36. O=C(Nc1ccc(Cl)cc1)Nc1nnc(CSCc2ccc(Cl)cc2)s1  -9.55%
37. O=C(Nc1ccccc1)c1cn2ccccc2n1  -9.66%
38. Cc1cccc(NC(=O)c2cnc3ccccn3c2=O)c1  -11.4%
39. Oc1[nH]c2ccccc2c1N=Nc1c(F)c(F)c(Cl)c(F)c1F  -13%
40. COc1ccc(C(=O)N=c2nc3ccccn3s2)cc1  -14.4%
41. O=C(O)c1cccc(Nc2ccnc(Nc3cccc(C(=O)O)c3)n2)c1  -17.6%
42. NC(=O)c1sc2nc3c(c(-c4cccs4)c2c1N)CCCCC3  -17.8%
43. O=C(/C=C1\NC2(CCCC2)Cc2ccccc21)C(=O)N/N=C/c1ccccc1O  -21.8%
44. CCCC(=O)NC(c1ccc(C)cc1)c1ccc2cccnc2c1O (centres undefined)  -68.9%
45. CCC(=O)NC(c1ccc(C)cc1)c1ccc2cccnc2c1O (centres undefined)  -80.4%
46. CCCCC(=O)NC(c1ccc(OC)c(OC)c1)c1ccc2cccnc2c1O (centres undefined)  -81.1%
47. CCCC(=O)NC(c1ccc(C(C)C)cc1)c1ccc2cccnc2c1O (centres undefined)  -83.8%
48. Cc1[nH]n(-c2ccc(Br)cc2)c(=O)c1/C=N/NC(=O)c1ccccc1  -87.3%
49. CC1=C(C(=O)OCc2ccc3c(c2)OCO3)C(c2ccc(Cl)cc2)NC(=O)N1 (centres undefined)  -87.8%
50. Cc1nnc(SCC(=O)N2CCC(c3noc4ccc(F)cc34)CC2)s1  -92.2%
51. COC(=O)[C@@]1(C)[C@H]2C(=O)N(Cc3ccccc3)C(=O)[C@H]2[C@H]2CN=C(SCc3ccc(Cl)cc3)N21  -98.7%
52. NC(=S)NN=Cc1nccc2c(C(F)(F)C(F)(F)C(F)(F)F)cccc12  -99.4%
53. COc1cccc(/C=N/Nc2ncnc(Cl)c2N)c1O  -99.6%
54. NC(=S)NN=Cc1nccc2c(C(F)(F)F)cccc12  -100%
